Bioassay records as filed in PubChem.
This is a sample that favours compounds with a hit; in the whole collection about 1.5% have one here.
CCHF vOTU inh – CCHFV vOTU protease inhibition; Pep-AMC fluorescence; inhibition, % at 11.5 µM; 370,000 compounds, 0.55% hits; AID 651958; in the data active means inhibition above about 30%; further: 0% = vehicle wells with enzyme and 100% = no enzyme wells
Vc quorum ag – induces V. cholerae light production without autoinducers | V. cholerae BH1578 lux reporter, luminescence, 6 h | activation, % at 18.7 µM | 350,000 compounds, 0.16% hits | AID 588436; in the data active means activation mostly above about 9.7%, no sharp cut-off
PriA SSB inh – inhibitors of Klebsiella pneumoniae PriA binding to SSB C-terminal tail; 430,000 compounds, 0.6% hits; AlphaScreen SSBct-PriA binding, biotinylated peptide; inhibition, % at 33 µM; in the data active means inhibition mostly above about 37%, no sharp cut-off; inactive means mostly below about 20%;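 further: plate controls were negative control peptide for no effect and reference peptide for full effect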
TcdB inh – inhibitors of Clostridioides difficile toxin B glycohydrolase | TcdB glycohydrolase enzymatic assay, plate reader | AID 652162 | inhibition, % at 9.99 µM | 350,000 compounds, 0.24% hits | P18177; in the data active means inhibition above about 10%
PrPC surface inh – inhibitors of human cell surface prion protein PrPC; inhibition, % at 13.8 µM; TR-FRET read-out; 370,000 compounds, 0.43% hits; AID 720596; in the data active means inhibition above about 24%; further: 0% = median of the test wells and 100% = reference compound wells
VHR inh abs – DUSP3 (human) phosphatase inhibition | inhibition, % at 13.3 µM | recombinant VHR phosphatase, pNPP absorbance | AID 1654 | 290,000 compounds, 0.52% hits | P51452; in the data active means inhibition above about 50%
Target sequence (P51452 whole entry, looked up): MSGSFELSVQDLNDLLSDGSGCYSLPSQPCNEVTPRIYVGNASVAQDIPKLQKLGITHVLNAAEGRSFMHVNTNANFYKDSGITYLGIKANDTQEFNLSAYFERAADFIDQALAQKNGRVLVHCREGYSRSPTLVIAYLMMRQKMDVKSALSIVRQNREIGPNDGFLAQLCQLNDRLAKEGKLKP
The depositor's hits bear a star; i = inactive; . = no result given.

SMILES	CCHF vOTU inh	Vc quorum ag	PriA SSB inh	TcdB inh	PrPC surface inh	VHR inh abs
Cc1ccc(C(=O)NCCc2cccc(Cl)c2)cc1[N+](=O)[O-]	-2	-1	10	-1	5	2
c1ccc(Nc2nc(-c3ccccn3)cs2)nc1	.	.	150*	.	.	.
c1csc(-c2noc(C3CN(Cc4ccc5c(c4)CCO5)C3)n2)c1	.	.	4	.	.	.
O=C(CN1C(=O)c2ccccc2C1=O)NC1CCS(=O)(=O)C1 (stereo not drawn)	-4	-1	.	1	1	.
CC(C)C[C@H]1CN=C(Nc2ccccc2)N1CCCC1CCCC1	13	0	8	0	2	55*
CCOCCCn1c(=O)c2ccccc2n2c(=S)[nH]nc12	3	i	-5	25*	8	13
CN(C)S(=O)(=O)c1cccc(NC(=O)CNCc2ccccn2)c1	4	0	50*	1	-5	-7
Cc1cc(C)n2ncc(C(N)=NOC(=O)Nc3ccc(Cl)cc3)c2n1	.	.	-5	.	.	.
CCOC(=O)C1CCN(C(C(=O)Nc2ccc3c(c2)OCCO3)c2ccccc2)CC1 (stereo not drawn)	14	.	-5	.	3	53*
O=C(C1CCN(S(=O)(=O)c2cccc3cccnc23)CC1)N1CCc2ccccc21	3	8	-2	.	-1	55*
O=C(NC(=S)Nc1nc(-c2ccccc2)cs1)c1ccc(S(=O)(=O)N2CCCC2)cc1	.	.	16	.	.	.
Cc1cc(OC2CCN(C(=O)Nc3ccccc3F)CC2)cc(=O)o1	.	.	-8	.	.	.
CC(C)=CC(=O)Nc1nnc(-c2cccnc2)s1	5	i	-8	.	2	53*
CCN(Cc1ccccc1)S(=O)(=O)c1ccc(C(=O)N(CCCN(C)C)c2nc3cc(C)cc(C)c3s2)cc1	-5	i	43*	1	-12	.
Cc1ccc(C)c2sc(NC(=O)CN3C(=O)CCC3=O)nc12	-3	0	1	2	-1	-1
Nc1nc(N)nc(-c2ccccn2)n1	-3	-1	78*	.	-3	10
O=C(Nc1ccccc1Cc1nc(C2CC2)no1)c1ccc(Br)o1	.	.	28	.	.	.
c1ccc2c(c1)-c1cccc3cccc-2c13	-16	0	-16	0	5	.
CC(=NNc1nc2ccccc2o1)c1ncccn1	-12	.	101*	-9	20	.
Cc1nc(SCC(=O)N2CCNC2=O)c(C#N)c(C)c1C	2	i	.	13*	-11	.
CCOc1cccc2sc(N(CCCN(C)C)C(=O)c3ccc(S(=O)(=O)N(CC)Cc4ccccc4)cc3)nc12	0	i	29	1	-19	8
COc1cc(CCC(=O)N2CCN(c3ccc([N+](=O)[O-])cc3)CC2)cc(OC)c1OC	0	i	4	0	-19	57*
O=C(Oc1ccc2c(c1)OCC2=O)c1ccccc1	-3	i	-10	.	-3	0
CN(C)c1ccc(CCNC(=O)COc2ccccc2)cc1	.	.	11	.	.	.
COc1cc2c(cc1OC)CN(CC(=O)Nc1ccc(C)c(C)c1)CC2	-4	i	-14	-1	-3	38
SMILES	CCHF vOTU inh	Vc quorum ag	PriA SSB inh	TcdB inh	PrPC surface inh	VHR inh abs
COc1ccc(OC)c(S(=O)(=O)N(C)CC(=O)N2CCCCC2)c1	-2	0	-20	1	-3	53*
COC(=O)c1ccc(C(=O)NCc2nn(C3CCCC3)c(=O)c3ccccc23)cc1	.	.	-3	.	.	.
O=S(=O)(NCC(c1ccsc1)N1CCc2ccccc2C1)c1cccc(F)c1 (stereo not drawn)	.	.	-13	.	.	.
O=C(NCc1ccc2c(c1)OCO2)Nc1cccc(Cl)c1	-3	0	-20	1	13	59*
O=S(=O)(NCc1cc(-c2ccncc2)n(C2CCCC2)n1)c1cccs1	.	.	-6	.	.	.
COc1ccc(-c2nc(CS(=O)CC(=O)NCCCN3CCOCC3)c(C)o2)cc1OC (stereo not drawn)	0	0	1	-1	3	57*
CN(C1=CC(=O)c2ccccc2C1=O)c1ccccc1	.	.	16	.	.	.
Cc1ccc(C)c(S(=O)(=O)NCc2nn(CCN3CCCC3)c(=O)c3ccccc23)c1	.	.	-6	.	.	.
COC(=O)N1CCC(CNC(=O)Nc2cccs2)CC1	.	.	-14	.	.	.
CC(C)(C)c1ccc(OCCn2cnc(Cl)c2Cl)cc1	.	.	98*	.	.	.
O=C(Nc1ccc(F)cc1)Nc1ccccc1F	12	0	-9	2	14	56*
COc1cc(Cn2nnc3ccccc32)ccc1O	-11	0	-8	18*	0	-2
Cc1cc2oc(=O)cc(CN3CCOCC3)c2cc1Cl	8	2	-10	0	2	54*
COc1cc(CN2CCCCCC2)cc(Br)c1O	4	0	-2	-1	-5	55*
CCOc1ccc(-n2c(Cc3cc(=O)[nH]c(=O)[nH]3)nnc2SC)cc1	.	.	-23	.	.	.
N#CC(C#N)=C(/C=C/c1cccs1)C1CC1	.	.	42*	.	.	.
O=C(CSc1ncnc2ccccc12)NCc1ccc2c(c1)OCO2	-8	-1	-6	1	.	9
CCCc1cc(=O)[nH]c(-n2nc(C)cc2NC(=O)C(C)(C)CCl)n1	.	.	44*	.	.	.
O=C(O)C(=Cc1cc2c(cc1[N+](=O)[O-])OCO2)c1cc2c(cc1Br)OCO2	13	i	-14	-1	-8	.
CS(=O)(=O)c1ccc(CC(=O)Nc2nnc(-c3ccccc3Cl)o2)cc1	.	.	-7	.	.	.
Cc1ccc(-n2c(Cc3cccn3C)nnc2SCC(=O)Nc2ccc3c(c2)OCO3)cc1	0	0	39*	0	16	28
O=S(=O)(NCCOc1ccc(-c2ccc(F)cc2)nn1)c1ccccc1Cl	.	.	-14	.	.	.
Cc1ccc(-c2nn(C)c(=O)c3ccccc23)cc1CO	0	17*	-4	.	-7	12
O=C(CSc1nccn1-c1ccccc1)N1CCCc2ccccc21	.	.	72*	.	.	.
C=CCn1c(O)c(N=Nc2c(C)n(C)n(-c3ccccc3)c2=O)c(=O)[nH]c1=S	3	0	33	0	-5	5
O=S(=O)(O)c1cc(O)c(N=Nc2ccc(O)cc2O)c2ccccc12	12	i	87*	-6	-64	.
CCCCNS(=O)(=O)c1ccc(OCC(=O)OC)cc1	1	0	11	10*	-3	-8
O=C(CNC(=O)c1ccccc1)NCCc1ccc(O)c(O)c1	14	i	.	1	-9	59*
CSc1ccccc1C(=O)Nc1nc(-c2ccc(F)cc2)cs1	.	.	11	.	.	.
CSc1cccc2cccnc12	.	.	75*	.	.	.
